Results published in PubChem BioAssay (NCATS).
Inconclusive results are not listed. Active and inactive are the calls of the source. The call rests on the fitted dose curve; in most records, active means well fitted cell-killing curve with a large enough effect; inconclusive means small, poorly fitted or top-dose-only effect; inactive means flat fitted curve, though single readings scatter.
Potency means the concentration at half of the fitted maximal effect.

Assay: Cell Viability - LYMP2-012 (AID 982);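 further: cellular ATP by luciferase luminescence where a drop means cytotoxicity; cells exposed to compound for one day before reading; nearly all actives have a fitted effect of over 55% in size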;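 on activity change, negative = cytotoxicity: 0% = DMSO only and full loss = 92 µM tetraoctylammonium bromide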
Conditions: LYMP2-012 lymphoblastoid cell viability qHTS; series mostly up to 92.2 µM; activity change, negative = cytotoxicity: at the top concentration
In the case of `Oc1ccc2cc(SSc3ccc4cc(O)ccc4c3)ccc2c1`, the Potency is reported as 50.1 µM (active).
For `Nc1ccc2cc3ccccc3cc2c1`, the “activity change, negative = cytotoxicity” value was -0.805% (inactive).
For `CN(C)c1ccc(C2(c3ccc(N(C)C)cc3)OC(=O)c3cc(N(C)C)ccc32)cc1`, the “activity change, negative = cytotoxicity” value was -4.02% (inactive).
For `Cc1cc(Nc2ccc(O)cc2)ccc1N`, the Potency was 39.8 µM (active).
With `Cc1cc(O)c(C(C)(C)C)cc1Sc1cc(C(C)(C)C)c(O)cc1C` the Potency was 39.8 µM (active).
In the case of `C=C(C)c1ccccc1`, the “activity change, negative = cytotoxicity” value is reported as -13.7% (inactive).
For `C=CC(=O)OCCOCCOC(=O)C=C`, the Potency was 12.6 µM (active).
With `O=C1OC(O)C(C(Cl)Cl)=C1Cl` (centres undefined) the Potency was 20 µM (active).
In the case of `CNc1ccc(O)cc1`, the Potency is reported as 3.98 µM (active).
With `CC(=O)Nc1ccc(C(=O)CCl)cc1` the Potency was 5.01 µM (active).
In the case of `CCC(C)Nc1ccc(NC(C)CC)cc1` (centres undefined), the Potency is reported as 3.98 µM (active).
In the case of `O=C=Nc1ccc(Cc2ccc(N=C=O)cc2)cc1`, the “activity change, negative = cytotoxicity” value is reported as 3.54% (inactive).
In the case of `c1ccc2c(c1)ccc1cc3c(ccc4ccccc43)cc12`, the “activity change, negative = cytotoxicity” value is reported as -2.92% (inactive).
For `c1ccc2c(c1)-c1cccc3c1c-2cc1ccccc13`, the “activity change, negative = cytotoxicity” value was 4.69% (inactive).
For `O=[N+]([O-])c1cc([N+](=O)[O-])c2ccc(S(=O)(=O)O)cc2c1O`, the “activity change, negative = cytotoxicity” value was 0.501% (inactive).
In the case of `O=Cc1ccc(Cl)c(Cl)c1`, the “activity change, negative = cytotoxicity” value is reported as 4.1% (inactive).

Assay: Cell Viability - LYMP2-014 (AID 983);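 further: cells exposed to compound for 24 h at 37 °C; nearly all actives have a fitted effect of over 50% in size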;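 on activity change, negative = cytotoxicity: plate controls were DMSO only for no effect and 92 µM tetraoctylammonium bromide for full effect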
Conditions: LYMP2-014 lymphoblastoid cells, viability qHTS; series mostly up to 92.2 µM; activity change, negative = cytotoxicity: at the top concentration
Outline: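 Quantitative HTS in lymphoblastoid cells: 24 hr compound exposure, then CellTiter-Glo ATP luminescence. Positive control was tetraoctylammonium bromide, 6.4pM to 92 uM.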
For `Nc1ccc2cc3ccccc3cc2c1`, the “activity change, negative = cytotoxicity” value was -1.5% (inactive).
For `CN(C)c1ccc(C2(c3ccc(N(C)C)cc3)OC(=O)c3cc(N(C)C)ccc32)cc1`, the “activity change, negative = cytotoxicity” value was -6.67% (inactive).
In the case of `Cc1cc(Nc2ccc(O)cc2)ccc1N`, the Potency is reported as 50.1 µM (active).
With `CO[C@H]1/C=C/O[C@@]2(C)Oc3c(C)c(O)c4c(O)c(c5c(c4c3C2=O)NC2(CCN(CC(C)C)CC2)N=5)=NC(=O)/C(C)=C\C=C\[C@H](C)[C@H](O)[C@@H](C)[C@@H](O)[C@@H](C)[C@H](OC(C)=O)[C@@H]1C` the “activity change, negative = cytotoxicity” value was -25.9% (inactive).
With `Cc1cc(O)c(C(C)(C)C)cc1Sc1cc(C(C)(C)C)c(O)cc1C` the Potency was 39.8 µM (active).
With `C=C(C)c1ccccc1` the “activity change, negative = cytotoxicity” value was -0.501% (inactive).
With `O=C1OC2(c3cc(Br)c(O)c(Br)c3Oc3c2cc(Br)c(O)c3Br)c2c(Cl)c(Cl)c(Cl)c(Cl)c21` the “activity change, negative = cytotoxicity” value was -21.7% (inactive).
For `C=CC(=O)OCCOCCOC(=O)C=C`, the Potency was 20 µM (active).
In the case of `O=C1OC(O)C(C(Cl)Cl)=C1Cl` (centres undefined), the Potency is reported as 25.1 µM (active).
With `CNc1ccc(O)cc1` the Potency was 6.31 µM (active).
In the case of `CC(=O)Nc1ccc(C(=O)CCl)cc1`, the Potency is reported as 7.94 µM (active).
In the case of `CCC(C)Nc1ccc(NC(C)CC)cc1` (centres undefined), the Potency is reported as 5.01 µM (active).
In the case of `O=C=Nc1ccc(Cc2ccc(N=C=O)cc2)cc1`, the “activity change, negative = cytotoxicity” value is reported as 0.754% (inactive).
For `c1ccc2c(c1)ccc1cc3c(ccc4ccccc43)cc12`, the “activity change, negative = cytotoxicity” value was -11.2% (inactive).
For `c1ccc2c(c1)-c1cccc3c1c-2cc1ccccc13`, the “activity change, negative = cytotoxicity” value was -2.85% (inactive).
In the case of `O=[N+]([O-])c1cc([N+](=O)[O-])c2ccc(S(=O)(=O)O)cc2c1O`, the “activity change, negative = cytotoxicity” value is reported as 3.71% (inactive).
With `O=Cc1ccc(Cl)c(Cl)c1` the “activity change, negative = cytotoxicity” value was -0.122% (inactive).

Assay: Cell Viability - LYMP2-016 (AID 984);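 further: cells exposed to compound for 24 hours at 37 °C; nearly all actives have a fitted effect of over 55% in size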; on activity change, negative = cytotoxicity: on the % scale 0 is the no-effect control and ±100 the full control effect
Conditions: LYMP2-016 lymphoblastoid cell viability, qHTS; series mostly up to 92.2 µM; activity change, negative = cytotoxicity: at the top concentration
Outline: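 Human lymphoblastoid cells (LYMP2-016), 2500/well in complete medium, preincubated 5 hr at 37 C, then compound-treated 24 hr at 37 C. Intracellular ATP read by CellTiter-Glo luminescence after 30 min at room temperature; AC50 from Hill-equation concentration-response fits.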
For `Nc1ccc2cc3ccccc3cc2c1`, the “activity change, negative = cytotoxicity” value was -2.65% (inactive).
In the case of `CN(C)c1ccc(C2(c3ccc(N(C)C)cc3)OC(=O)c3cc(N(C)C)ccc32)cc1`, the “activity change, negative = cytotoxicity” value is reported as -6.41% (inactive).
With `Cc1cc(Nc2ccc(O)cc2)ccc1N` the Potency was 50.1 µM (active).
With `Cc1cc(O)c(C(C)(C)C)cc1Sc1cc(C(C)(C)C)c(O)cc1C` the Potency was 50.1 µM (active).
With `C=C(C)c1ccccc1` the “activity change, negative = cytotoxicity” value was -7.61% (inactive).
For `O=C1OC2(c3cc(Br)c(O)c(Br)c3Oc3c2cc(Br)c(O)c3Br)c2c(Cl)c(Cl)c(Cl)c(Cl)c21`, the “activity change, negative = cytotoxicity” value was -26.6% (inactive).
In the case of `C=CC(=O)OCCOCCOC(=O)C=C`, the Potency is reported as 20 µM (active).
In the case of `O=C1OC(O)C(C(Cl)Cl)=C1Cl` (centres undefined), the Potency is reported as 25.1 µM (active).
With `CNc1ccc(O)cc1` the Potency was 7.94 µM (active).
In the case of `CC(=O)Nc1ccc(C(=O)CCl)cc1`, the Potency is reported as 7.94 µM (active).
In the case of `CCC(C)Nc1ccc(NC(C)CC)cc1` (centres undefined), the Potency is reported as 5.01 µM (active).
In the case of `O=C=Nc1ccc(Cc2ccc(N=C=O)cc2)cc1`, the “activity change, negative = cytotoxicity” value is reported as -11.4% (inactive).
In the case of `c1ccc2c(c1)ccc1cc3c(ccc4ccccc43)cc12`, the “activity change, negative = cytotoxicity” value is reported as 0.225% (inactive).
For `c1ccc2c(c1)-c1cccc3c1c-2cc1ccccc13`, the “activity change, negative = cytotoxicity” value was 4.16% (inactive).
In the case of `O=[N+]([O-])c1cc([N+](=O)[O-])c2ccc(S(=O)(=O)O)cc2c1O`, the “activity change, negative = cytotoxicity” value is reported as -0.36% (inactive).
In the case of `O=Cc1ccc(Cl)c(Cl)c1`, the “activity change, negative = cytotoxicity” value is reported as -0.807% (inactive).

Assay: Cell Viability - LYMP2-018 (AID 985);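 further: compound exposure lasted 24 hr at 37 °C; nearly all actives have a fitted effect of over 50% in size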;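 on activity change, negative = cytotoxicity: plate controls were DMSO only for no effect and tetraoctylammonium bromide at 92 µM for full effect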
Conditions: LYMP2-018 lymphoblastoid cells, viability (qHTS); series mostly up to 92.2 µM; activity change, negative = cytotoxicity: at the top concentration
Outline: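 In this qHTS viability assay, cells are treated for 24 hr and cellular ATP is quantified by luciferase-based luminescence, with tetraoctylammonium bromide as positive control.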
In the case of `Nc1ccc2cc3ccccc3cc2c1`, the “activity change, negative = cytotoxicity” value is reported as -17.9% (inactive).
For `CN(C)c1ccc(C2(c3ccc(N(C)C)cc3)OC(=O)c3cc(N(C)C)ccc32)cc1`, the “activity change, negative = cytotoxicity” value was -2.82% (inactive).
With `Cc1cc(Nc2ccc(O)cc2)ccc1N` the Potency was 39.8 µM (active).
With `Cc1cc(O)c(C(C)(C)C)cc1Sc1cc(C(C)(C)C)c(O)cc1C` the Potency was 50.1 µM (active).
In the case of `C=C(C)c1ccccc1`, the “activity change, negative = cytotoxicity” value is reported as -12.4% (inactive).
In the case of `C=CC(=O)OCCOCCOC(=O)C=C`, the Potency is reported as 15.8 µM (active).
For `O=C1OC(O)C(C(Cl)Cl)=C1Cl` (centres undefined), the Potency was 25.1 µM (active).
With `CNc1ccc(O)cc1` the Potency was 5.01 µM (active).
With `CC(=O)Nc1ccc(C(=O)CCl)cc1` the Potency was 7.94 µM (active).
For `CCC(C)Nc1ccc(NC(C)CC)cc1` (centres undefined), the Potency was 3.16 µM (active).
With `O=C=Nc1ccc(Cc2ccc(N=C=O)cc2)cc1` the “activity change, negative = cytotoxicity” value was -11.6% (inactive).
In the case of `c1ccc2c(c1)ccc1cc3c(ccc4ccccc43)cc12`, the “activity change, negative = cytotoxicity” value is reported as -7.12% (inactive).
For `c1ccc2c(c1)-c1cccc3c1c-2cc1ccccc13`, the “activity change, negative = cytotoxicity” value was -6.52% (inactive).
With `O=[N+]([O-])c1cc([N+](=O)[O-])c2ccc(S(=O)(=O)O)cc2c1O` the “activity change, negative = cytotoxicity” value was -15.1% (inactive).
For `O=Cc1ccc(Cl)c(Cl)c1`, the “activity change, negative = cytotoxicity” value was 5.81% (inactive).
